According to PubChem BioAssay AID504452 (The Scripps Research Institute Molecular Screening Center, 2011):
The source made the active and inactive calls. No stated cut-off is given here; in the data, active means activation above about 85%; inactive means the rest.

Target: Peroxisome proliferator-activated receptor gamma (Homo sapiens) (UniProt P37231)
Experiment: PPARg partial agonist activation, primary screen, cell-based, luciferase reporter, luminescence (AID 504452);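 further: Cos-1 cells carrying PPARgamma and a response element luciferase reporter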
Details: at 5 µM, stronger effect = higher value; activation (% of full agonist control): measured here: relative to full agonist control

Sequence of Peroxisome proliferator-activated receptor gamma (Homo sapiens) (P37231 whole entry, looked up): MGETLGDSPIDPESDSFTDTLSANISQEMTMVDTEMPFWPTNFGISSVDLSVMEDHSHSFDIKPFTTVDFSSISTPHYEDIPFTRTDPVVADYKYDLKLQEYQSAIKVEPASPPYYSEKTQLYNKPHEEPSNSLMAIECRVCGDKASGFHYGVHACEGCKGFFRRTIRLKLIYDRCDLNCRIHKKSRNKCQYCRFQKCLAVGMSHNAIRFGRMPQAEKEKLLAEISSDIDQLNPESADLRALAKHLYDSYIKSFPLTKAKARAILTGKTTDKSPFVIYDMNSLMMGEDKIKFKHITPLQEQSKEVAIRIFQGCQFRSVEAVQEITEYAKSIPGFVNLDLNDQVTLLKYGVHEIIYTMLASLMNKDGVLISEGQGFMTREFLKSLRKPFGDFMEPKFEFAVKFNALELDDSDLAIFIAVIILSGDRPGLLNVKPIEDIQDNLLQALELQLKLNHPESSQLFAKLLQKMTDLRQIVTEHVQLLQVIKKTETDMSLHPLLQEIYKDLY

Compound	activation (% of full agonist control) [%]	activation (% of partial agonist control)
O=C1C(=O)N(Cc2ccccc2)C(c2cccc(O)c2)/C1=C(\O)c1ccc2c(c1)OCCO2 (stereo unspecified)	25.6	56.7% (inactive)
O=[N+]([O-])c1cc(S(=O)(=O)Nc2cccc(C(F)(F)F)c2)ccc1-n1nnc2ccccc21	34.2	75.8% (inactive)
COCCn1cnc2c1c(=O)n(Cc1cc(C(C)=O)ccc1OC)c(=O)n2Cc1ccccc1	39.8	88.2% (active)
COc1ccc(N2C(=O)C(CN3CCN(C)CC3)C2c2ccccc2)cc1 (stereo unspecified)	31.9	70.6% (inactive)
Cc1ccc2nc(N3C(=O)C(O)=C(C(=O)c4ccco4)C3c3ccc(C)o3)sc2c1 (stereo unspecified)	56.8	126% (active)
Cc1ccc2nc(N3C(=O)C(O)=C(C(=O)c4ccco4)C3c3ccc(O)cc3)sc2c1 (stereo unspecified)	40.9	90.5% (active)
CCOc1cccc(C2C(C(=O)c3ccco3)=C(O)C(=O)N2c2nnc(C)s2)c1 (stereo unspecified)	31.8	70.4% (inactive)
O=C(Nc1cc(Cl)ccc1O)c1cc2n(n1)C(C(F)(F)F)CC(c1ccc3c(c1)OCO3)N2 (stereo unspecified)	35	77.5% (inactive)
O=C(NC(Cc1ccccc1)C(=O)O)/C(=C/c1ccc(Cl)cc1)NC(=O)c1ccco1 (stereo unspecified)	24.4	54% (inactive)
COc1ccc2nc(N3C(=O)C(O)=C(C(=O)c4ccco4)C3c3ccc(C)o3)sc2c1 (stereo unspecified)	41.1	91.1% (active)
COc1ccc(CN(C)C(=O)[C@H](Cc2ccccc2)NC(=O)c2ccco2)c(OC)c1	32.8	72.7% (inactive)
COc1ccc(-c2ccc(CCC(=O)O)n2CC(=O)Nc2ccccc2C)cc1	35.1	77.7% (inactive)
O=C(O)c1ccc(N2C(=O)CC(SC(=Nc3ccccc3)Nc3ccccc3)C2=O)cc1 (stereo unspecified)	38.3	84.7% (inactive)
Cc1cc(C(=O)CN2C(=O)C(=O)N(Cc3ccccc3)C2=O)c(C)n1Cc1ccc(F)cc1	38	84.1% (inactive)
CC(=O)N1CCN(C(=O)c2ccccc2NS(=O)(=O)c2ccc(F)cc2)CC1	30.5	67.6% (inactive)
O=C1CC(NS(=O)(=O)c2ccc3ccccc3c2)CN1c1ccccc1 (stereo unspecified)	31.7	70.2% (inactive)
COc1ccc(C2C(C(=O)N3CCC(C(N)=O)CC3)CC(=O)N2c2ccc(OC)cc2)cc1 (stereo unspecified)	25.5	56.5% (inactive)

Compound	activation (% of full agonist control) [%]	activation (% of partial agonist control)
COc1ccc(-c2cc(C(=O)NC(C)c3ccccn3)c3ccccc3n2)cc1OC (stereo unspecified)	40.7	90.2% (active)
Cc1cc(C)c2nc(N3C(=O)C(O)=C(C(=O)c4ccco4)C3c3ccc(O)cc3)sc2c1 (stereo unspecified)	40.2	89.1% (active)
CCc1ccc(N2CC(C(=O)OCC(=O)Nc3ccc(C(C)=O)cc3)CC2=O)cc1 (stereo unspecified)	31	68.6% (inactive)
O=C1C(=O)N(CCCn2ccnc2)C(c2ccc(Cl)cc2)/C1=C(\O)c1ccc2c(c1)OCCO2 (stereo unspecified)	41.5	91.9% (active)
O=C(CSc1nc(=O)n(CCN2CCOCC2)c2c1CCCC2)Nc1cccc([N+](=O)[O-])c1	47.7	106% (active)
Cc1ccc(-c2nnc(Nc3ccc(O)cc3)c3ccccc23)cc1S(=O)(=O)NCCO	41.1	91% (active)
O=C(CN1CCOC1=O)N1CCCC(N2CCN(c3cccc(C(F)(F)F)c3)CC2)C1 (stereo unspecified)	26.5	58.8% (inactive)
COc1ccc(C=NNS(=O)(=O)c2ccc(F)cc2)cc1COc1cc(F)ccc1[N+](=O)[O-]	42.9	95% (active)
CC(Oc1ccc(F)cc1)C(=O)Nc1cc(S(=O)(=O)N2CCCCC2)ccc1N1CCOCC1 (stereo unspecified)	31.1	68.8% (inactive)
Cn1nc(-c2ccccc2)c(CO)c1Oc1cccc(C(F)(F)F)c1	30.3	67% (inactive)
CC1Cc2cc(/C(O)=C3/C(=O)C(=O)N(CCN4CCOCC4)C3c3ccc(N(C)C)cc3)ccc2O1 (stereo unspecified)	29.1	64.3% (inactive)
NC(=O)C1CCCN(Cc2c(C(=O)N3CCc4ccccc4C3)nc3ccc(Cl)cn23)C1 (stereo unspecified)	30.2	66.9% (inactive)
CN1C(=O)COc2ccc(C(=O)c3oc4ccccc4c3-c3cnc4c(c3)COc3ccccc3-4)cc21	8.28	18.3% (inactive)
O=C(CSc1nc(=O)n(CCCN2CCOCC2)c2c1CCC2)Nc1cccc(F)c1	40.3	89.3% (active)
O=C(Nc1ccccc1F)C(=O)c1cn(CC(=O)N2CCCCC2)c2ccccc12	34.4	76.1% (inactive)
O=C(O)COc1ccccc1/C=C1\SC(=S)N(NC(=O)c2ccccc2O)C1=O	41.4	91.7% (active)
